# Results taken from PubChem BioAssay.
# Values without a mark were called inactive. Activity calls are given as the source filed them. Cut-off read from the data, not from the text of the source, unless noted: active = inhibition above about 28%; inactive = the rest.
# Legend:
# [1] = StAR promoter reporter inhibitors, counter-screen for LRH-1 inverse agonist project, cell-based, luminescence, high throughput (AID 651611); details: StAR promoter luciferase reporter counterscreen, at 3.6 µM, stronger effect = higher value
# [2] = target: Nuclear receptor subfamily 5 group A member 2 (Homo sapiens) (UniProt O00482); assay: NR5A2 activity suppression in reporter cells – cell-based, luminescence, confirmation (AID 651613; in the data active = inhibition above about 42%;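 note: HEK293T cells co-transfected with LRH-1 and StAR promoter luciferase reporter; 0% = vehicle wells and 100% = parental cells lacking receptor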); details: cell-based LRH-1 luciferase reporter, inverse agonism; at 3.6 µM; stronger effect = higher value
# Sequence of Nuclear receptor subfamily 5 group A member 2 (Homo sapiens) (O00482 whole entry, looked up): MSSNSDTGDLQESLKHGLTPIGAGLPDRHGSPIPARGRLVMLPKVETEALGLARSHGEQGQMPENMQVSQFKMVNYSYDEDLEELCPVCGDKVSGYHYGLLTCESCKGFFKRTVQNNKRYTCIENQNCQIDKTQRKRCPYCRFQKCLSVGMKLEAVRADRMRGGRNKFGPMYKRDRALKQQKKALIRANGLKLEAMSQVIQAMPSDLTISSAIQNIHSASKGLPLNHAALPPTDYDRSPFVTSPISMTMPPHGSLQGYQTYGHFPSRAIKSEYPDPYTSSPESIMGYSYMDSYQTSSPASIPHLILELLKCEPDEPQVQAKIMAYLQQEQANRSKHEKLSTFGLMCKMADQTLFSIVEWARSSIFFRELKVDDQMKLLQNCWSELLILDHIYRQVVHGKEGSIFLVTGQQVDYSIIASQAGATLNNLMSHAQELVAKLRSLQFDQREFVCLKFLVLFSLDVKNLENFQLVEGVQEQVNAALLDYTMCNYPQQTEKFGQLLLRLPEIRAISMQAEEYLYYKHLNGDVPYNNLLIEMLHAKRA
# [3] = target: Steroidogenic factor 1 (Homo sapiens) (UniProt Q13285); assay: inverse agonism at SF1 nuclear receptor – cell-based, luminescence, high throughput, counter-screen for LRH-1 inverse agonist project (AID 651614; in the data active = inhibition above about 44%;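 note: cells cotransfected with StAR promoter reporter and SF1 expression vector; 0% = vehicle on cells with receptor and 100% = vehicle on cells lacking receptor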); details: cell-based SF1 luciferase reporter, at 3.6 µM, stronger effect = higher value
# Sequence of Steroidogenic factor 1 (Homo sapiens) (Q13285 whole entry, looked up, the tested form may be a part): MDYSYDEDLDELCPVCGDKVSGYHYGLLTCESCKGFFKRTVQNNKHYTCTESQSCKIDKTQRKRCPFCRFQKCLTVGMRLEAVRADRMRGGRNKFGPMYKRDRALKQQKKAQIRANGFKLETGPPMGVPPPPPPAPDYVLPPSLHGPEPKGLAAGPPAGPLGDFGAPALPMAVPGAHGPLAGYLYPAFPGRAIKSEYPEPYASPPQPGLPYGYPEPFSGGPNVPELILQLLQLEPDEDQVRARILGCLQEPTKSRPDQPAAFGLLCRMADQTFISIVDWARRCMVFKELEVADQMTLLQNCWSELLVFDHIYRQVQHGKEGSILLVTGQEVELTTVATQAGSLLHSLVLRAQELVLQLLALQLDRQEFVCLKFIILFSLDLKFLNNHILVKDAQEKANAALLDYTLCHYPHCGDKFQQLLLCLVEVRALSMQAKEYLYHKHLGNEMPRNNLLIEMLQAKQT
# [4] = compounds suppressing VP16-driven luciferase signal – cell-based, luminescence, high throughput, counter-screen for LRH-1 inverse agonist project (AID 651615; in the data active = inhibition above about 33%); details: Gal4-VP16 luciferase reporter cells, at 3.6 µM, stronger effect = higher value
Compound,inhibition [1],inhibition [2],inhibition [3],inhibition [4]
Nc1ccccc1Nc1ccncc1[N+](=O)[O-],0.62%,55.8% (active),63.3% (active),-1.54%
CC(=O)c1ccc(-c2c(C)cc3oc(=O)cc(-c4ccccc4)c3c2C)cc1,-6.71%,57% (active),52.6% (active),-3.38%
N#CCc1ccc(OCCCN2CCC(C(O)(c3ccccc3)c3ccccc3)CC2)cc1,8.39%,40.8%,27.8%,12.4%
O=C(CCl)Nc1ccc(S(=O)(=O)NC2=NCCCCC2)cc1,41.5% (active),62% (active),61% (active),17.7%
C/C(=N\NC(N)=S)c1ccncc1,6.9%,54.2% (active),49% (active),3.01%
O=[N+]([O-])c1cccc(-c2ccc3nnc(SCc4cccnc4)n3n2)c1,3.6%,62.1% (active),62% (active),19.4%
CC(=O)Nc1ccc(NC(=O)CSc2nc3nc(-c4cccs4)cc(C(F)(F)F)c3c(=O)[nH]2)cc1,8.21%,54.2% (active),49.2% (active),-4.54%
C=CCn1c(CCNC(=O)c2cccs2)nnc1SCC(=O)Nc1cccc(Cl)c1C,8.38%,57.9% (active),53.4% (active),2.77%
Cc1ccc(S(=O)(=O)Oc2ccccc2/C=N/NC(N)=S)cc1,42.5% (active),70.6% (active),66.8% (active),47.2% (active)
O=C(COC(=O)C1CC(=O)N(Cc2ccccc2)C1)Nc1ccc2c(c1)OCO2 (stereo unspecified),6.45%,50.9% (active),54.8% (active),-9.97%
CCCn1c(NC(=O)c2ccc([N+](=O)[O-])o2)nc2ccccc21,18.9%,51.3% (active),21.2%,-2.27%
COc1cc2c(cc1OC)CN(C(=O)c1cc(=O)c3ccccc3o1)CC2,46.3% (active),30.2%,40.7%,16%
O=C(Cc1ccccc1)N/N=C/c1ccc([N+](=O)[O-])s1,2.21%,60% (active),62.1% (active),-9.91%
COc1ccc2c(c1)c[n+](C)c1c3cc(OC)c(OC)cc3ccc21,12.1%,58.3% (active),56.5% (active),68.9% (active)
COc1cc2c(cc1OC)CN(C(=O)CN1C(=O)NC3(CCC(C)CC3)C1=O)CC2 (stereo unspecified),11.1%,46% (active),46.4% (active),7.61%
CC(=O)ON=C1C=CC(=C(C#N)c2ccccc2)C=C1,50.8% (active),79% (active),79.4% (active),20.2%
O=C(Nc1ccc(NC(=O)c2ccc([N+](=O)[O-])o2)cc1Cl)c1ccco1,19.6%,59.8% (active),73% (active),-20.2%
O=C(Nc1nccs1)c1ccc(S(=O)(=O)NCC2CCCCC2)cc1,6.64%,41.7% (active),42.4%,33.3% (active)
C/C(=N/N1CCN(Cc2cccc3ccccc23)CC1)c1cccnc1,-12%,-17.6%,-2.52%,-2.08%
O=C(CSc1nncc(=O)[nH]1)Nc1cccc([N+](=O)[O-])c1,11.7%,57.3% (active),53.2% (active),8.83%
O=C(COC(=O)c1ccccn1)Nc1cccnc1Cl,3.58%,40.5%,39.4%,-6.21%
Oc1cccc(Nc2nc(-c3ccccc3Cl)nc3ccccc23)c1,9.52%,54.2% (active),48.3% (active),-9.51%
Cc1ccc(NC(=O)CSc2nsc(SCC(=O)Nc3ccc(C)cc3C)c2C#N)c(C)c1,13.3%,46.1% (active),34.5%,-0.96%
O=C(c1ccc([N+](=O)[O-])o1)N1CCN(c2nc3c(Cl)cccc3s2)CC1,10.8%,64.6% (active),61.3% (active),3.24%
